High-throughput results as filed in PubChem BioAssay.
Compounds with a hit are over-represented: about 3.9% of the library has one in this group of screens.
KKLEB cytotox: cytotoxicity in KKLEB CF airway cells, primary screen, cytotoxicity control for CF NF-kB inhibitor project, cell-based, uHTS, fluorescence assay plates; KKLEB CF airway cells viability, ATPlite luminescence, overnight; active compounds read low; cells stimulated with P. aeruginosa culture filtrate; activity change (cytotoxicity), % at 5 µM; 360,000 tested, 0.36% active; AID 602141, 2011;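 active means corrected activity change at or below -50% at 5 µM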
TROY NFkB inh: inhibitors of TROY-driven NF-kB signaling, primary screen, Q293 LMP1-TROYcd cells, NF-kB luciferase, uHTS. inhibition, % at 10 µM. Q293 LMP1-TROYcd NF-kB luciferase reporter, 4 h. 360,000 tested, 0.98% active;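 active means compounds whose plate-normalised and pattern-corrected inhibition of the luciferase reporter signal at the single screening dose is 50% or more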
TWEAK-Fn14 inh: inhibitors of TWEAK-Fn14 signaling, primary screen, luciferase reporter cells, uHTS; TWEAK-stimulated Fn14 reporter cells, luciferase luminescence, 8 h; inhibition, % at 10 µM; 360,000 tested, 2% active; in the data active means inhibition above about 50%
CF NFkB inh: inhibitors of PAF-induced NF-kB signaling, primary screen, cell-based, GFP fluorescence, uHTS. inhibition, % at 5 µM. KKLEB NF-kB-GFP reporter, GFP fluorescence overnight. AID 588850, 2011. 360,000 tested, 0.86% active;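 active means at least 50% inhibition at 5 µM, scaled per plate between neutral and stimulator controls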;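 further: PAF is a Pseudomonas aeruginosa culture filtrate used as stimulus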
HIF-2a block: HIF-2a reporter inhibitors, primary screen, luminescence, 786-0 RCC cells. inhibition, % at 18.8 µM. 360,000 tested, 0.72% active. 786-0 RCC cells HIF-2a reporter, luciferase luminescence, overnight;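 active means inhibition of the luminescence signal of 40% or more relative to plate controls, in a single-dose primary screen at 18.75 µM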
Peg3 prom inh: Peg3 promoter-driven luciferase inhibitors, primary screen, cell-based, HeLa, luciferase luminescence | HeLa PEG-Prom luciferase reporter, overnight | inhibition, % at 20 µM | 360,000 tested, 1.7% active;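 active means inhibition of at least 50% at 20 µM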
Each line names hits and unclear results; the compound was inactive in the other large screens.

O=C(CNC(=O)[C@@H]1Cc2ccccc2CN1)NCc1ccco1	none
COc1cccc(-c2csc(NC(=O)Nc3ccccc3)n2)c1	TROY NFkB inh 58, TWEAK-Fn14 inh 86
Cn1c(NCc2ccco2)nc2c1c(=O)n(Cc1ccc(Cl)c(Cl)c1)c(=O)n2C	TWEAK-Fn14 inh 50
COC(=O)c1cccc(NC(=O)CSc2nnc(-c3ccco3)o2)c1	none
COc1ccc(CC(N)c2csc(NC(=O)Nc3cccc(C(F)(F)F)c3)n2)cc1 (configuration not stated)	Peg3 prom inh 97
O=c1oc([C@@H](O)c2ccccc2)cc2ccccc12	none
Cc1cc2c(cc1C)N(C(=O)CCl)CCN2C(=O)CCl	Peg3 prom inh 109
COc1ccc(NC(=O)CSc2ncnc3c2sc2ccccc23)c(OC)c1	KKLEB cytotox -55, CF NFkB inh 53
NC(CCc1ccccc1)c1csc(NC(=O)Nc2ccccc2Oc2ccccc2)n1 (configuration not stated)	Peg3 prom inh 118.1
CN(C)/C=C1/Oc2c(ccc3ccccc23)C1=O	none
Cc1ccc(-n2c(O)c(/C=C3/C(c4ccccc4)=Nc4ccccc43)c(=O)[nH]c2=O)cc1	TWEAK-Fn14 inh 71
CSc1nc(Nc2ccc(Cl)cc2)c(C#N)c(=O)[nH]1	Peg3 prom inh 53
Cn1nc(C(=O)Nc2ccc3c(c2)OCCO3)cc1C(=O)O	TROY NFkB inh 61, TWEAK-Fn14 inh 72
Cc1ccc(S(=O)(=O)NCc2cccnc2)cc1	none
Cc1ccc(-c2cc(N)n[nH]2)cc1	none
CN(C)c1ccc(-c2noc(-c3ccccc3O)n2)cc1	TWEAK-Fn14 inh 76
Cc1cc(C)nc(S/C=C/C(=O)c2ccccc2F)n1	TROY NFkB inh 70, TWEAK-Fn14 inh 93, CF NFkB inh 76, Peg3 prom inh 97
COc1cc2[nH]c(=O)n(CCCCCC(=O)N3CCN(c4ccccc4)CC3)c(=O)c2cc1OC	Peg3 prom inh 57.5
O=C(CSc1nc2ccccc2[nH]1)N/N=C/c1ccncc1	TROY NFkB inh 56.6
COc1ccc([N+](=O)[O-])cc1N(CC(=O)NCCSc1ccc(C)cc1)S(C)(=O)=O	none
O=C(NCC1COc2ccccc2O1)c1cc2ccccc2o1 (configuration not stated)	TWEAK-Fn14 inh 81 (no result: TROY NFkB inh)
O=C(O)c1cc2c(cc1Br)OCCCO2	none
COc1ccc(C2NC(=S)N(c3ccccc3)C(C)=C2C(=O)Nc2ccccc2)cc1 (configuration not stated)	none
COc1ccc(/C=N/Nc2nnc(-c3ncc[nH]3)c3ccccc23)cc1	none
COc1ccc(CN2C3CCCC2CC(NC(=O)Nc2ccccc2C)C3)cc1 (configuration not stated)	TWEAK-Fn14 inh 62.3
CC(=O)c1ccccc1NC(=O)CSc1nnc(Cc2csc(C)n2)o1	none
COCCn1c(C)cc(C(=O)COC(=O)CNC(=O)c2ccccc2)c1C	TROY NFkB inh 54, TWEAK-Fn14 inh 63
COC(=O)c1cnn(-c2nc(OC)cc(OC)n2)c1C	none
COC(=O)c1ccc(NC(=O)CCc2nnc3ccc(N4CCC5(CC4)OCCO5)nn23)cc1	none
COc1cc(/C=C(\C#N)c2nc3ccccc3[nH]2)ccc1Oc1ccc([N+](=O)[O-])cn1	TROY NFkB inh 52.3
C=CCN=C1NN=C(c2cc(C)n(CCOC)c2C)CS1	HIF-2a block 47
